The record followed here is PubChem BioAssay (NCI).

Each structure is given as a SMILES string. This is part of a sample that, as a whole, favours compounds with a hit. Of some 83,000 tested, about 20% had one in any assay.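 Growth was measured after 48 h exposure to one concentration of compound in 96-well plates. Values under 10 count as active.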 Values without a mark were called inactive. Activity calls are given as the source filed them.

Test systems include NCI-H23 lung; NCI-H226 lung; NCI-H322M lung; HOP-62 NSCLC; NCI-H460 lung; HOP-92 NSCLC; NCI-H522 lung; A549/ATCC NSCLC; 786-0 renal; COLO 205 colon.
Common to all, as to assay: NCI-60 one-dose screen, 48 h (100 = growth as untreated, 0 = no growth, -100 = all killed)
What all share (conditions): 10 µM

Turning to `COc1ccc2[nH]c(O)c(N=NC(=O)c3cc(-c4ccc(C)cc4)nc4ccccc34)c2c1`, the growth with NCI-H23 lung was 86%; in the experiment on NCI-H226 lung, 90.6%; in the experiment on NCI-H322M lung, 102%; in the experiment on HOP-62 NSCLC, 102%; in the experiment with NCI-H460 lung, 95.8%; with HOP-92 NSCLC, 97.8%. Besides, the growth with NCI-H522 lung was 99.5%; with A549/ATCC NSCLC, 87.2%; in the experiment with 786-0 renal it was 97.2%; in the experiment with COLO 205 colon, 112%.

Turning to `CCCn1c(=O)c2[nH]c(-c3ccc(OCc4nc5ccccc5[nH]4)cc3)nc2n(CCC)c1=O`, the growth in the experiment with NCI-H23 lung was 32.5%; in the experiment on NCI-H226 lung, -30.3% (active); in the experiment with NCI-H322M lung, 59.7%; with HOP-62 NSCLC, 22.2%; in the experiment with NCI-H460 lung it was 6.69% (active); with HOP-92 NSCLC, -6.45% (active). Also, the growth is 20.9% in the experiment with NCI-H522 lung, 38.6% with A549/ATCC NSCLC, -48.5% (active) with 786-0 renal and 89.1% in the experiment on COLO 205 colon.

Turning to `CC1(C)CC[C@]2(C(=O)N3CCOCC3)CC[C@]3(C)C(=CC[C@@H]4[C@@]5(C)CC[C@H](NCO)C(C)(C)[C@@H]5CC[C@]43C)[C@H]2C1`, the growth in the experiment with NCI-H23 lung is -88.1% (active); in the experiment with NCI-H226 lung, -88.3% (active); in the experiment with NCI-H322M lung, -97.8% (active); in the experiment on HOP-62 NSCLC, -73.8% (active); in the experiment on NCI-H460 lung, -92.7% (active); with HOP-92 NSCLC, -64.3% (active). In addition, the growth was -79.8% (active) in the experiment with NCI-H522 lung, -85.8% (active) with A549/ATCC NSCLC, -88.2% (active) in the experiment with 786-0 renal and -72.7% (active) with COLO 205 colon.

Regarding `O=C(c1ccc([N+](=O)[O-])c([N+](=O)[O-])c1O)n1[nH]c(=O)c2ccccc2c1=O`, the growth was 50.5% with NCI-H23 lung; 82.1% with NCI-H226 lung; 85.8% in the experiment on NCI-H322M lung; 75.5% in the experiment with HOP-62 NSCLC; 44.8% in the experiment with NCI-H460 lung; 78.6% with HOP-92 NSCLC. The growth in the experiment with NCI-H522 lung was 54.8%; in the experiment on A549/ATCC NSCLC it was 77.6%; with 786-0 renal it was 97.7%; in the experiment on COLO 205 colon it was 124%.

In the case of `CONC[C@]1(C)C=C2C(=O)[C@](C)(O)C3(CC3)C(C)=C2[C@H]1O`, the growth is -82.6% (active) with NCI-H23 lung; -26.7% (active) with NCI-H226 lung; -9.89% (active) in the experiment on NCI-H322M lung; -21.7% (active) in the experiment on HOP-62 NSCLC; -24.4% (active) in the experiment on NCI-H460 lung; -16.6% (active) in the experiment with HOP-92 NSCLC. The growth in the experiment on NCI-H522 lung is -71.1% (active); in the experiment on A549/ATCC NSCLC it was 5.7% (active); in the experiment with 786-0 renal, 5.71% (active); in the experiment with COLO 205 colon, -79.1% (active).

As for `CC(=O)Oc1ccccc1C(=O)Oc1ccc(C(=O)/C=C/c2ccncc2)cc1`, the growth in the experiment on NCI-H23 lung is 36.9%; in the experiment on NCI-H226 lung, 62.8%; in the experiment on NCI-H322M lung, 66.5%; in the experiment with HOP-62 NSCLC it was 83.4%; in the experiment with NCI-H460 lung, 35.6%; with HOP-92 NSCLC, 94.1%. Further, the growth with NCI-H522 lung was 59.1%; with A549/ATCC NSCLC, 81%; in the experiment with 786-0 renal, 53.2%; in the experiment with COLO 205 colon, 40.4%.

Take `O=C(CNc1nc(-c2ccccc2)cs1)Nc1ccccc1`: the growth was -86.4% (active) in the experiment with NCI-H23 lung; -2.46% (active) with NCI-H226 lung; -96.2% (active) in the experiment with NCI-H322M lung; -62.9% (active) in the experiment with HOP-62 NSCLC; -11.4% (active) in the experiment with NCI-H460 lung; -8.88% (active) with HOP-92 NSCLC. Also, the growth with NCI-H522 lung was -81.6% (active); with A549/ATCC NSCLC, 7.05% (active); with 786-0 renal it was -25.5% (active); with COLO 205 colon, -83.8% (active).

Consider `O=C(Cn1nc(-c2ccccc2)ccc1=O)NN1C(=O)c2ccccc2C1=O`, for which the growth was 105% with NCI-H23 lung; 101% with NCI-H226 lung; 117% with NCI-H322M lung; 102% with HOP-62 NSCLC; 99.7% with NCI-H460 lung; 125% with HOP-92 NSCLC. The growth in the experiment on NCI-H522 lung was 77.5%; in the experiment on A549/ATCC NSCLC it was 108%; in the experiment with 786-0 renal, 103%; with COLO 205 colon it was 131%.

Take `C/C(=C\CSc1ccccc1C(=O)O)CCCC(C)CCCC(C)CCCC(C)C` (stereo not given): the growth is 35.5% in the experiment on NCI-H23 lung; 77.5% in the experiment on NCI-H226 lung; 65.8% in the experiment on NCI-H322M lung; 57.6% with HOP-62 NSCLC; 39.6% in the experiment with NCI-H460 lung; 71.4% in the experiment on HOP-92 NSCLC. The growth in the experiment with NCI-H522 lung is 23.3%; in the experiment with A549/ATCC NSCLC, 41.3%; in the experiment with 786-0 renal, 67.3%; in the experiment with COLO 205 colon it was 87.8%.

In the case of `N#Cc1c(NC(=O)c2ccc(C(O)(C(F)(F)F)C(F)(F)F)cc2)sc2c1CCC(=O)C2`, the growth in the experiment on NCI-H23 lung is -81% (active); in the experiment on NCI-H226 lung, -57.2% (active); in the experiment with NCI-H322M lung it was 19.1%; with HOP-62 NSCLC, -17% (active); with NCI-H460 lung, 7.12% (active); with HOP-92 NSCLC, -55.7% (active). The growth in the experiment on NCI-H522 lung is -71.2% (active); in the experiment on A549/ATCC NSCLC, 9.39% (active); in the experiment with 786-0 renal, -47.7% (active); with COLO 205 colon it was -89.3% (active).

Consider `CC(=O)Nc1ccc(-c2cn(-c3cccc(C(=O)Nc4cccc(OC(F)(F)F)c4)c3)nn2)cn1`, for which the growth is 87% with NCI-H23 lung; 106% in the experiment with NCI-H226 lung; 114% in the experiment with NCI-H322M lung; 97.7% with HOP-62 NSCLC; 47.4% with NCI-H460 lung; 122% with HOP-92 NSCLC. Further, the growth was 88.5% with NCI-H522 lung, 86.3% in the experiment on A549/ATCC NSCLC, 115% in the experiment on 786-0 renal and 111% in the experiment with COLO 205 colon.

For `CC(=O)Nc1ccc(-c2cn(-c3cccc(C(=O)Nc4ccc(Cl)c(C(F)(F)F)c4)c3)nn2)cn1`, the growth with NCI-H23 lung was -67.6% (active); with NCI-H226 lung, -72.8% (active); in the experiment with NCI-H322M lung, -18.7% (active); in the experiment on HOP-62 NSCLC it was -60.2% (active); in the experiment on NCI-H460 lung, -73.3% (active); with HOP-92 NSCLC, -30.8% (active). Also, the growth with NCI-H522 lung is -63.2% (active); in the experiment on A549/ATCC NSCLC it was -43.4% (active); in the experiment on 786-0 renal, -34.4% (active); with COLO 205 colon, -40.9% (active).

For `CC1(c2ccccc2)NC(=O)N(CC(=O)Nc2ccc(C(=O)/C=C/C=C/c3ccccc3)cc2)C1=O` (stereo not given), the growth with NCI-H23 lung is 73.4%; in the experiment on NCI-H226 lung it was 57.2%; in the experiment with NCI-H322M lung it was 73.9%; in the experiment on HOP-62 NSCLC, 77.2%; in the experiment on NCI-H460 lung it was 73.2%; in the experiment on HOP-92 NSCLC, 57.3%. In addition, the growth in the experiment on NCI-H522 lung is 75.8%; in the experiment with A549/ATCC NSCLC it was 58.7%; with 786-0 renal, 7.33% (active); with COLO 205 colon it was 98%.
